In all, about 310,000 compounds went through this assay and about 14,000 (4.5%) showed an effect of 50% or more. Effects have a minus sign here. Many of the other results were omitted from the sample, so strong results are more common in it than they were.
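Further: peak tail current of the secondary pulse compared with the same well before compound.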

The experiment deals with human ether-à-go-go-related gene (hERG) potassium channel (human, UniProt Q12809). Briefly: primary screen, population patch clamp on CHO cells stably expressing hERG; higher = less effect of the substance.
Chain of human ether-à-go-go-related gene (hERG) potassium channel (Q12809 whole entry, looked up): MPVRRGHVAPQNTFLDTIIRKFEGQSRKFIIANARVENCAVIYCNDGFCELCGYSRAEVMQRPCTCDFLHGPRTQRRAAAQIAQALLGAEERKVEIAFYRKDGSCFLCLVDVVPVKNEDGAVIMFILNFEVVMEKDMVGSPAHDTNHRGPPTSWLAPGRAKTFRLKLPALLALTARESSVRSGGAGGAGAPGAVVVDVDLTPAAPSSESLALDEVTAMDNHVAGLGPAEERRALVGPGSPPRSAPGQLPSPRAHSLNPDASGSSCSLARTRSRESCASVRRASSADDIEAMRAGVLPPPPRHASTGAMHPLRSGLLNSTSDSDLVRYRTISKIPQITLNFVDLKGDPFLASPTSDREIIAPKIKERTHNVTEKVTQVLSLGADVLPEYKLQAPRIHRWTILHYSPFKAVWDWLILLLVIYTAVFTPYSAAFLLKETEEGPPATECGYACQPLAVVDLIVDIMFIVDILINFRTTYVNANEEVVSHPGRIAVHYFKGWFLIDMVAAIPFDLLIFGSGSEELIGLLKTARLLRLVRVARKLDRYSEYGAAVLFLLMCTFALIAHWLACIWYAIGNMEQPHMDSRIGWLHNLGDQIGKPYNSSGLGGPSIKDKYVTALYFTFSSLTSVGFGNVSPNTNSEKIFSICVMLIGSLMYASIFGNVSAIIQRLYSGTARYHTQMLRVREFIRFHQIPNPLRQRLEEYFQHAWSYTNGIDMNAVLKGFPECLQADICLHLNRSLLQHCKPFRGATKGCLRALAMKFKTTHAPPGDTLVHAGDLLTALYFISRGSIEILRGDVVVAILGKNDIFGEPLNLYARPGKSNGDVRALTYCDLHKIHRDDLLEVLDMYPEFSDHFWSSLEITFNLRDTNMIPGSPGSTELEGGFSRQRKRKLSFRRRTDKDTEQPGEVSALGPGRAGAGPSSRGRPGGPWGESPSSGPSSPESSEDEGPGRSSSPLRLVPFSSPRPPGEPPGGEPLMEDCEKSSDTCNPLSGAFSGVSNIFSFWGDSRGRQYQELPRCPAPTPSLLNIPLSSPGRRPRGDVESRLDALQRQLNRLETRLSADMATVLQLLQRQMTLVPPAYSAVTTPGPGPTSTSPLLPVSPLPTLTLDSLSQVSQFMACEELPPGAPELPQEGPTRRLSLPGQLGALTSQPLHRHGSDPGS
As for `Cc1nn(C(C)C)c(C)c1[C@@H]1C[C@H]2CN(Cc3cccc(Cl)c3)C(=O)[C@]23CCCN13`, the “hERG current change (%, negative = inhibition) at 10uM” value was determined as -29.2%.
Next, `CC1CN(C(=O)N2CCCCC2)CCN1C(=O)N1CCCCC1` (centres unmarked): 16.9%; `CC(=O)N1CCCc2cc(S(=O)(=O)N3CCCC(C(=O)Nc4ccccc4C)C3)ccc21` (centres unmarked): 10.9%; `CCCOc1ccccc1C1NC(=O)NC(C)=C1C(=O)OCc1ccccc1` (centres unmarked): 6.23%.
To `C(#Cc1ccccc1)CN1CCOCC1.Cl` belongs 22.9%; to `Cn1ncc(Oc2ccc([N+](=O)[O-])cc2)c(Cl)c1=O`, -71.2%.
To `COc1cc(C)ccc1OCCCCN1CC(C)OC(C)C1.O=C(O)C(=O)O` (centres unmarked) belongs -9.65%; to `CCOC(=O)c1c(CSc2ccccc2)oc2cc(Br)c(O)c(CN(C)C)c12.Cl`, 8.53%; to `COc1ccc(C(=O)NCC(=O)N2CCN(c3ccc(F)cc3)CC2)cc1`, -1.94%.
Turning to `O=C(NCCc1ccccc1)c1ccc(-n2cnnn2)cc1`, the “hERG current change (%, negative = inhibition) at 10uM” value was -4.78%.
Next, `O=C(Nc1ccccc1-c1nc2ccccc2[nH]c1=O)c1cccs1`: 2.16%; `CC(C)[C@@H]1CC[C@@H](C)C[C@H]1OC(=O)C[n+]1cc(-c2ccc(Cl)cc2)n2c1CCCCC2.[Cl-]`: -60.1%; `Oc1ccccc1C1=Nc2ccccc2N=C(c2ccco2)C1`: -12.7%.
To `CCN1CCN(CCC(=O)Nc2ccc(C)cc2)CC1.Cl` belongs -8.34%; to `CCN1CC(CN(C)Cc2nc(-c3ccc(Cl)cc3)no2)CC1=O` (centres unmarked), -59.1%.
To `CSc1nsc(SC)c1NC(=O)OCCc1ccccn1` belongs -6.18%; to `CN1CCN(CC(=O)N2c3ccccc3Sc3ccccc32)CC1`, -13.7%.
As for `CC(=O)c1ccc(S(=O)(=O)N(C)C(C)CCc2ccco2)cc1` (centres unmarked), the “hERG current change (%, negative = inhibition) at 10uM” value turned out to be -6.81%.
Turning to `Cc1ccc(Cn2nnnc2CN2CCC(O)(c3ccc(F)cc3)CC2)cc1`, the “hERG current change (%, negative = inhibition) at 10uM” value was -7.64%.
As to `CC(C)Oc1cccc(C(=O)C2CCCN(Cc3cnn(C(C)C)c3)C2)c1` (centres unmarked), the “hERG current change (%, negative = inhibition) at 10uM” value came out at -36.3%.
Turning to `COc1ccc(NC(=O)CSc2nnc(Cc3ccccc3)c(=O)n2N)c(OC)c1`, the “hERG current change (%, negative = inhibition) at 10uM” value is given as -18.1%.
As to `CCc1nnc(NC(=O)CSc2nnc(-c3ccc(S(=O)(=O)N4CCCC4)cc3)n2CC)s1`, the “hERG current change (%, negative = inhibition) at 10uM” value is reported as 8.86%.
To `Cc1cc(C(=O)N2CC=C(c3ccccc3)CC2)c2ccccc2n1` belongs -52.9%.
Regarding `O=C(c1cccc([N+](=O)[O-])c1)c1ccc2c(c1)C(=O)NC2=O`, the “hERG current change (%, negative = inhibition) at 10uM” value amounted to -11.5%.
To `CCC(C)NC(=O)Cn1c(=O)sc2ccccc21` (centres unmarked) belongs 4.15%.
Next, `CCCCCCn1c(N2CCCC2)nc2c1c(=O)n(C)c(=O)n2C`: -1.96%; `Cc1ccc(C(=O)NCC(=O)OCC(=O)c2ccc3c(c2)NC(=O)CO3)cc1`: -60.6%.
For `N#Cc1ccc(Oc2cccc3cccnc23)c([N+](=O)[O-])c1`, the “hERG current change (%, negative = inhibition) at 10uM” value is on record as -79.1%.
Turning to `CC1CCC2(CC1)NC(=O)N(CC(=O)N1CCN(C(=O)c3cccs3)CC1)C2=O` (centres unmarked), the “hERG current change (%, negative = inhibition) at 10uM” value is given as -9.44%.
To `O=S(=O)(c1ccccc1)c1cnc(-c2ccccc2)nc1N1CCCC1` belongs 41.8%; to `CCN1CCN(CCCN(Cc2ccco2)C(=S)Nc2ccc(Cl)cc2)CC1`, -64.2%.
Next, `CCOC(=O)C(NCc1ccc2c(c1)OCO2)(NC(=O)CC)C(F)(F)F` (centres unmarked): 14.3%; `Cc1ccccc1N1CCN(C2CCCN(C(=O)c3ocnc3C)C2)CC1` (centres unmarked): -16.9%.
Next, `Cn1c(C(=O)NCCCN2CCCCC2)cc2sccc21`: -49%; `COc1ccc2c(C)cc(SCc3c(C)noc3C)nc2c1`: -17%.
Take `COc1ccc2cc(CCNC(=O)c3ccc(Br)o3)c(=O)[nH]c2c1`: the “hERG current change (%, negative = inhibition) at 10uM” value came to -9.51%.
Regarding `CCOc1ccc2nc(N(CCN(C)C)C(=O)c3ccc4ccccc4c3)sc2c1.Cl`, the “hERG current change (%, negative = inhibition) at 10uM” value is listed as 4.67%.
Next, `CC(=O)CCCCn1cnc2c1c(=O)n(C)c(=O)n2C`: 20.7%; `CCCCCn1c(=O)c(C(=O)c2ccccc2)nc2ccccc21`: -77.6%; `Cc1c(OC(C)C(=O)NC2CC(C)(C)NC(C)(C)C2)ccc2c3c(c(=O)oc12)CCC3` (centres unmarked): 12.5%.
In the case of `COc1ccc(CNC(=O)Cn2cc([N+](=O)[O-])cn2)cc1`, the “hERG current change (%, negative = inhibition) at 10uM” value came out at 16.1%.
Next, `Cc1cc(NS(C)(=O)=O)c(=O)n(Cc2c(F)cccc2Cl)c1`: 8.86%; `O=C(COC(=O)c1ccccc1NCCO)Nc1cc(C(F)(F)F)ccc1N1CCOCC1`: -60.2%; `CC1CCC(C(C)C)C(OC(=O)C[n+]2cc(-c3ccc(Cl)cc3)n3c2CCCCC3)C1.[Cl-]` (centres unmarked): -79.4%.
Next, `Cc1cccc(Nc2ncnc3nc[nH]c23)c1C`: -12.5%.
As to `CCC(NC(=O)c1ccccc1NC(=O)c1ccco1)C(=O)NNC(=O)c1ccc(OC)cc1` (centres unmarked), the “hERG current change (%, negative = inhibition) at 10uM” value turned out to be 10.3%.
For `CCN=C1SC(CC(=O)NCC)C(=O)N1CC` (centres unmarked), the “hERG current change (%, negative = inhibition) at 10uM” value stood at -12.5%.
To `O=C(NCC(=O)N1CCN(c2ccccc2O)CC1)c1ccc(Br)o1` belongs -4.93%; to `CCOC(=O)c1c(CSc2ccsc2)n(C)c2cc(Br)c(O)c(CN(C)C)c12.Cl`, -84.2%.
To `CCCCc1nc(Cl)c(C#N)c2c1CCCC2` belongs -14.7%; to `O=C(/C=C/c1ccc([N+](=O)[O-])cc1)NCCc1ccc(F)cc1`, -60.3%.
To `O=C(CSc1nc2ccccc2c(=O)[nH]1)Nc1ccccc1C(F)(F)F` belongs -2.68%; to `COCCCN(C(C)=O)c1nc(-c2ccccc2)cs1`, -23.4%; to `O=C(O)c1cc2n(n1)CCN(Cc1ccccc1Cl)C2=O`, 8.71%.
With `O=C(Nc1cccc(S(=O)(=O)N2CCCC2)c1)c1ccncc1`, the “hERG current change (%, negative = inhibition) at 10uM” value was -46.5%.
Consider `C[n+]1ccn(CC(=O)c2ccc(Cl)cc2)c1.[Br-]`, for which the “hERG current change (%, negative = inhibition) at 10uM” value is reported as -3.61%.
Next, `CCOc1cc(NS(=O)(=O)c2ccc(NC(C)=O)cc2)c(OCC)cc1NC(=O)C(C)C`: 10.3%; `COc1ccc(NC(=O)CCC(=O)N(Cc2ccc(OC)c(OC)c2)c2nccs2)cc1`: 13.5%.
For `O=C(Cc1ccc(Br)cc1)NCCc1ccc(F)cc1`, the “hERG current change (%, negative = inhibition) at 10uM” value is on record as 11.3%.
With `C/C(Cl)=C/Cn1c(SC(C)C)nc2c1c(=O)[nH]c(=O)n2C`, the “hERG current change (%, negative = inhibition) at 10uM” value is -6.63%.
In the case of `O=C(Nc1nnc(S(=O)(=O)N2CCOCC2)s1)c1ccccc1Br`, the “hERG current change (%, negative = inhibition) at 10uM” value stood at 4.05%.
Next, `COc1cccc(NC(=O)CC(c2ccc(OC(C)C)cc2)c2ccccc2OC)c1` (centres unmarked): 1.26%; `COc1cc(NC(=O)c2ccnnc2)cc(C(=O)Nc2cccc(C(F)(F)F)c2)c1`: -52.8%; `COc1ccc(OCc2cc(C(=O)NC(C)Cc3cnccn3)no2)c(Cl)c1` (centres unmarked): -4.5%.
Take `CCOC(=O)C1CCCN(S(=O)(=O)c2cccc3cccnc23)C1` (centres unmarked): the “hERG current change (%, negative = inhibition) at 10uM” value turned out to be -14.9%.
`CC1CN(c2nc3c(c(=O)n(Cc4ccc(Cl)cc4)c(=O)n3C)n2C)CC(C)O1` (centres unmarked): the “hERG current change (%, negative = inhibition) at 10uM” value is -31.2%.
Regarding `Cc1cccc(NC(=S)N2CCCC2)c1`, the “hERG current change (%, negative = inhibition) at 10uM” value amounted to 11.1%.
To `Nc1c(Cl)cc(C2=NCCn3c2c2ccc(C(F)(F)F)cc2[n+]3[O-])cc1Cl` belongs -26.1%; to `O=C(NC1CCS(=O)(=O)C1)c1ccc(S(=O)(=O)N2CCCC2)cc1` (centres unmarked), 9.83%; to `N#Cc1c(Oc2ccc3ccccc3c2)sc(C(=O)c2ccccc2)c1N`, 11.1%.
To `O=C(Nc1ccccc1)C1=C[C@@H](c2coc3ccccc3c2=O)C[C@@H](OCCCCO)O1` belongs -41.1%.
On to `O=C(CN(CC1CCCO1)C(=O)CNS(=O)(=O)c1ccccc1)NCc1ccc(F)cc1` (centres unmarked), for which the “hERG current change (%, negative = inhibition) at 10uM” value is listed as 11.9%.
Consider `CN(CC(=O)N1CCN(c2ccccn2)CC1)S(=O)(=O)c1ccc(Cl)cc1`, for which the “hERG current change (%, negative = inhibition) at 10uM” value was found to be -46.2%.
Turning to `C/C(=N\Nc1ccccn1)c1ccc(C(C)C)cc1`, the “hERG current change (%, negative = inhibition) at 10uM” value is reported as 23.7%.
Turning to `OCC1(Cc2ccc(Cl)cc2)CCN(CCCc2ccccc2)CC1`, the “hERG current change (%, negative = inhibition) at 10uM” value was -83.9%.
Take `COc1ccc(CCNC(=O)C2CCCN(Cc3nc(-c4ccccc4C)oc3C)C2)cc1OC` (centres unmarked): the “hERG current change (%, negative = inhibition) at 10uM” value was -57.7%.
On to `CCc1ccc2[nH]c3nc(N/N=C/c4ccc(O)cc4O)nnc3c2c1`, for which the “hERG current change (%, negative = inhibition) at 10uM” value is reported as 3.31%.
Next, `CC(/C=N/Nc1nc2ccccc2[nH]1)=C\c1ccccc1`: -41.8%; `CCC1CCCCN1Cc1nc(Cc2ccccc2Cl)no1` (centres unmarked): -10.4%.
To `Cc1[nH]c2ccccc2c1C1(O)C(=O)N(C(C)C)c2ccccc21` (centres unmarked) belongs 16.7%.
To `NC(=O)CC(NC(=O)c1cccc(Br)c1)c1ccc(NC2CCN(Cc3ccccc3)CC2)c([N+](=O)[O-])c1` (centres unmarked) belongs 6.8%.
With `CCC(CC)C(=O)Nc1cc(C(=O)NCCc2ccccc2)ccc1Cl`, the “hERG current change (%, negative = inhibition) at 10uM” value is -8.24%.
Consider `Cc1ccc(-c2noc(CCC(=O)NCCCN3CCN(c4ccc(F)cc4)CC3)n2)cc1`, for which the “hERG current change (%, negative = inhibition) at 10uM” value is given as -66.8%.
`Cn1c(=O)c2c(SCC(=O)NCc3ccco3)nc(-c3ccccc3Cl)nc2n(C)c1=O`: the “hERG current change (%, negative = inhibition) at 10uM” value is -1.4%.
With `CCOC(=O)c1c(CN2CCOCC2)n(-c2ccccc2)c2cc(Br)c(O)c(CN(C)C)c12`, the “hERG current change (%, negative = inhibition) at 10uM” value was -42.3%.
Next, `N=c1c(C(=O)NCCc2ccccc2)cc2c(=O)n3ccccc3nc2n1CCCN1CCOCC1`: -76.2%.
To `CCOc1ccc(/C=N/Nc2cc(C)nc(N3CCOCC3)n2)cc1` belongs 3.47%; to `CCCCCCCNC(=O)C1(CC2CC(c3ccccc3)=NO2)CCN(C(=O)c2ccccc2)CC1` (centres unmarked), -70.9%; to `Cc1nc(C)c(-c2ccc(SCc3ccc(Cl)cc3)nn2)s1`, -14.7%.
Next, `Cc1ccc(-c2csc(NC(CO)c3nc4ccccc4n3CCOCCO)n2)cc1` (centres unmarked): -47.3%; `NC(=O)c1cc([N+](=O)[O-])c(Cl)cc1NCc1cccnc1`: -8.53%.
Take `COc1ccc(OCCOCCN2CCc3ccccc3C2)cc1`: the “hERG current change (%, negative = inhibition) at 10uM” value is listed as -69.9%.

For the origin of these results see PMC4336329 (PLoS ONE, 2015).
